Data: the supplement of paper PMC6555819

Assays:
Test in all cases: PBM binding z-score (relative to random genomic background probes); higher = stronger binding; sequences stand for … in GC…GCGATTGACAGCGTAGAATGAAGG
[1] = test system: FXR:RXRa (NR concentration 270 nM, RXRa partner concentration 90 nM)
In short: (§1)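 Binding z-scores were set against random background probes. The data came from custom Agilent 4×180K protein-binding microarrays carrying double-stranded probes with 34-nt variable regions, incubated 1 h with ligand-free nuclear receptor dimers. Partner-specific antibodies detected binding, and scanned fluorescence was regression-normalized.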

[2] = test system: LXRa:RXRa (NR concentration 270 nM, RXRa partner concentration 90 nM)
In short: as §1

[3] = test system: LXRa homodimer (NR concentration 270 nM)
In short: as §1

[4] = test system: LXRb:RXRa (NR concentration 270 nM, RXRa partner concentration 90 nM)
In short: as §1

[5] = test system: LXRb homodimer (NR concentration 270 nM)
In short: as §1

[6] = test system: PPARa:RXRa (NR concentration 270 nM, RXRa partner concentration 90 nM)
In short: as §1

[7] = test system: PPARg:RXRa (NR concentration 180 nM, RXRa partner concentration 90 nM)
In short: as §1

[8] = test system: PPARg:RXRa 270nM:90nM, anti-RXR (NR concentration 270 nM, RXRa partner concentration 90 nM)
In short: as §1

[9] = test system: PPARg:RXRa 30nM:10nM, anti-RXR (NR concentration 30 nM, RXRa partner concentration 10 nM)
In short: as §1

[10] = test system: PPARg:RXRa 90nM:30nM, anti-RXR (NR concentration 90 nM, RXRa partner concentration 30 nM)
In short: as §1

[11] = test system: PPARg:RXRa DBDmut IVT, anti-RXR (DBD mutation: RXRa K156A/R161A, NR concentration 270 nM, RXRa partner concentration 90 nM)
In short: as §1

[12] = test system: PPARg:RXRa IVT, anti-PPARg (NR concentration 270 nM, RXRa partner concentration 90 nM)
In short: as §1

[13] = test system: PPARg DBDmut:RXRa IVT, anti-PPARg (DBD mutation: PPARg1 K132A/R137A, NR concentration 270 nM, RXRa partner concentration 90 nM)
In short: as §1

[14] = test system: PPARg DBDmut IVT, anti-PPARg (DBD mutation: PPARg1 K132A/R137A, NR concentration 270 nM)
In short: as §1

[15] = test system: PPARg homodimer (NR concentration 180 nM)
In short: as §1

[16] = test system: PXR:RXRa (NR concentration 270 nM, RXRa partner concentration 90 nM)
In short: as §1

[17] = test system: PXR homodimer (NR concentration 270 nM)
In short: as §1

[18] = test system: RARa:RXR (NR concentration 270 nM, RXRa partner concentration 90 nM)
In short: as §1

[19] = test system: RARa homodimer (NR concentration 270 nM)
In short: as §1

[20] = test system: RARb:RXRa (NR concentration 270 nM, RXRa partner concentration 90 nM)
In short: as §1

| Sequence | PBM binding z-score [1] | PBM binding z-score [2] | PBM binding z-score [3] | PBM binding z-score [4] | PBM binding z-score [5] | PBM binding z-score [6] | PBM binding z-score [7] | PBM binding z-score [8] | PBM binding z-score [9] | PBM binding z-score [10] | PBM binding z-score [11] | PBM binding z-score [12] | PBM binding z-score [13] | PBM binding z-score [14] | PBM binding z-score [15] | PBM binding z-score [16] | PBM binding z-score [17] | PBM binding z-score [18] | PBM binding z-score [19] | PBM binding z-score [20] |
| --- | --- | --- | --- | --- | --- | --- | --- | --- | --- | --- | --- | --- | --- | --- | --- | --- | --- | --- | --- | --- |
| CATACAGGTTCAGCTAGGCCAGAGTAGGGACGGC | 0.788 | 1.03 | -0.0766 | 0.293 | -0.03 | 1.21 | 0.629 | 0.338 | -0.155 | 0.0738 | -0.2 | 0.213 | 0.171 | 0.0145 | 0.268 | 0.759 | 0.121 | 0.691 | -0.0156 | 1.44 |
| CCTGCTAGGTCATGGTCGGCTAATCTACAGTATG | 3.56 | 2.8 | -0.0293 | 1.91 | -0.492 | 3.56 | 2.32 | 2.78 | 0.716 | 1.99 | 4.22 | 3.41 | 0.753 | -0.172 | 1.51 | 1.41 | -0.226 | 2.46 | -0.276 | 3.93 |
| TGAAGGAGGTTATAAGATCAGGGAACGTTGCAAA | 0.559 | 0.855 | -0.0635 | 0.774 | -0.481 | 2.16 | 0.845 | 1.42 | 0.992 | 1.16 | -0.131 | 0.876 | 0.728 | 0.392 | 0.374 | 0.292 | 0.19 | 0.993 | 0.904 | 0.905 |
| TAGCCTAGGTCATTGAGGGGCCAGTATAGAAAGC | 4.54 | 3.48 | 0.272 | 2.84 | 1.08 | 3.67 | 2.08 | 2.48 | 0.353 | 1.49 | 1.9 | 2.84 | 0.198 | 0.125 | 2.84 | 2.36 | -0.0238 | 3.39 | -0.506 | 3.93 |
| TCATATAGGTAAACAGGCGAAAGTCCGTAAGTTA | 0.58 | 0.715 | 0.0889 | 0.816 | -0.0877 | 1.56 | 1.45 | 2.91 | 3.94 | 3.3 | 4.24 | 2.83 | 0.751 | 0.916 | 1.19 | 0.767 | 0.508 | 1.04 | 0.681 | 0.356 |
| GCTGCTAGGTCAGGTTGGTCAGCTACCGGGTACG | 1.12 | 0.526 | -0.544 | 0.265 | -0.337 | 1.4 | 0.0957 | 0.884 | -0.631 | 0.221 | 2.57 | 2.37 | -0.857 | -0.886 | 0.811 | 0.288 | -0.331 | 0.391 | -0.864 | 3.32 |
| ACTATTAGTTGACTTAGGGCGACCGATACGACGC | 0.233 | -0.0475 | -0.0351 | -0.0198 | 0.794 | -0.104 | 0.88 | 0.00253 | 0.295 | 0.183 | 0.407 | 0.174 | 1.73 | 1.51 | 0.828 | -0.0513 | 0.0652 | 0.194 | 0.515 | 0.512 |
